IDE exosite FP: exo-site inhibitors of human insulin-degrading enzyme; actives 6.3% (n = 17,000); purified IDE, FL-6b probe fluorescence polarization; stronger effect = lower value; P14735; z-score at 20 µM;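 active = z-score of -3 or lower, meaning strong loss of probe binding signal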;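 also: His-tagged human IDE residues 42-1019 made in E. coli with 30 nM FL-6b probe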
* = called active by the depositor; ! = not confirmed by another sample. The entries come from a sample that favours hits as a whole.

SMILES	IDE exosite FP
CO[C@H](CN(C)C(=O)C1CCOCC1)[C@H](C)CN([C@H](C)CO)S(=O)(=O)c1ccccc1	0.57
COc1ccc(C#Cc2ccc([C@H]3[C@@H](CO)N4C(=O)CN(C(=O)c5cccnc5)C[C@@H]34)cc2)cc1	-0.96
O=C(Nc1ccccc1F)N1CC(=O)N2[C@H](CO)[C@H](c3ccc(C#Cc4ccc(F)cc4)cc3)[C@@H]2C1	0.19
COc1ccc2c3c(n(C)c2c1)[C@@H](CO)N(Cc1ccc(Cl)cc1)CC31CN(C(=O)NC(C)C)C1	0.21
O=C(Nc1cccc(F)c1)N1C[C@@H]2N[C@H](C1)C2c1ccc(-c2cccnc2)cc1 (stereo not given in full)	1.4
CCC(=O)N(C)C[C@@H]1[C@@H](c2ccc(-c3ccccc3F)cc2)[C@H](CO)N1C(C)=O	1.8
CCCNC(=O)N(C)C[C@@H]1Oc2cc(C#C[C@H](C)O)ccc2S(=O)(=O)N([C@@H](C)CO)C[C@@H]1C	0.12
Cc1cccc(S(=O)(=O)N[C@H]2CC[C@H](CCNC(=O)Nc3cc(F)ccc3F)O[C@@H]2CO)c1	3.1
CC(C)NC(=O)N1[C@@H]2CNC[C@H]1C2c1ccc(-c2ccc(C#N)cc2)cc1 (stereo not given in full)	3.9
COc1ccccc1NC(=O)N1CC(=O)N2[C@H](CO)[C@@H](c3ccc(-c4cccc(C)c4)cc3)[C@H]2C1	-0.51
COc1cccc(C#Cc2ccc([C@H]3[C@H]4CN(C(=O)c5ccncc5)CC(=O)N4[C@H]3CO)cc2)c1	-1.6
COCCNC(=O)C[C@H]1CC[C@@H]2[C@@H](COc3ccc(NS(=O)(=O)c4ccc(Cl)cc4)cc3C(=O)N2C)O1	-0.5
CCCNC(=O)N1[C@H](CNC(=O)c2ccc(F)cc2)[C@H](c2ccccc2)[C@@H]1CO	2.3
Cc1ccccc1S(=O)(=O)N1CCCCN2[C@H](CO)[C@H](c3ccc(-c4cccnc4)cc3)[C@H]2C1	0.44
O=C(Nc1cc(F)ccc1F)N1CC(=O)N2[C@H](C1)[C@H](c1ccc(-c3cccnc3)cc1)[C@@H]2CO	-1.8
CC(C)C#Cc1ccc([C@@H]2[C@@H](CO)N3C(=O)CN(C(=O)Cc4cccnc4)C[C@H]23)cc1	4.9
C/C=C/c1ccc([C@@H]2[C@H]3CN(S(=O)(=O)c4ccc(F)cc4)CCCCN3[C@H]2CO)cc1	4.5
O=C(CC1CC1)N1CC(=O)N2[C@H](C1)[C@H](c1ccc(C#Cc3ccccc3)cc1)[C@@H]2CO	-16*
Cc1cccc(S(=O)(=O)N2CCCCN3[C@H](CO)[C@H](c4ccc(-c5cccnc5)cc4)[C@@H]3C2)c1	4.4
CCCC#Cc1ccc([C@@H]2[C@H]3CN(S(=O)(=O)Cc4ccccc4)CCCCN3[C@H]2CO)cc1	3.8
CC(=O)N1CCCCN2[C@H](CO)[C@H](c3ccc(C#Cc4ccccc4F)cc3)[C@@H]2C1	-4.9*
N#Cc1ccc(-c2ccc([C@@H]3[C@H]4CN(S(=O)(=O)c5ccccc5)CCCCN4[C@H]3CO)cc2)cc1	1.5
O=C(NC1CCCC1)N1CC(=O)N2[C@H](CO)[C@H](c3ccc(/C=C/c4ccccc4)cc3)[C@@H]2C1	-0.53
CCC(=O)N1CCCCN2[C@@H](CO)[C@H](c3ccc(C#Cc4cccnc4)cc3)[C@@H]2C1	-5.4*
O=C(Nc1cccc(F)c1)N1C[C@@H]2N[C@H](C1)C2c1ccc(-c2ccccc2F)cc1 (stereo not given in full)	-0.69
SMILES	IDE exosite FP
CN(C)C(=O)c1ccc(-c2ccc([C@@H]3[C@H](CO)N4CCCCN(CC5CC5)C[C@@H]34)cc2)cc1	0.13
O=C(c1cccc(F)c1)N1CC(=O)N2[C@H](C1)[C@H](c1ccc(-c3ccccc3)cc1)[C@@H]2CO	3.7
O=C(CC1CC1)N1CC(=O)N2[C@H](C1)[C@H](c1ccc(C#Cc3cccc(F)c3)cc1)[C@@H]2CO	-1.1
O=C(O)C[C@H]1C=C[C@H](NC(=O)Nc2cc(F)ccc2F)[C@@H](CO)O1	-0.44
COc1ccccc1-c1ccc([C@H]2[C@@H](C#N)N(C(=O)C3CCC3)[C@@H]2CO)cc1	-4.8*
Cc1cc(C(=O)Nc2ccc3c(c2)C(=O)N(C)[C@@H]2CC[C@@H](CC(=O)NCc4ccc(-c5ccccc5)cc4)O[C@H]2CO3)no1	-0.44
COCC(=O)N1CCCCN2[C@H](CO)[C@H](c3ccc(C#Cc4ccccc4)cc3)[C@H]2C1	-6.3*
CCC(=O)N1[C@@H](CO)[C@@H](c2ccc(-c3cccc(F)c3)cc2)[C@@H]1CNC(C)=O	4.6
CN(C)CC#Cc1ccc([C@H]2[C@@H](CO)N3CCCCN(C(=O)Nc4cc(F)ccc4F)C[C@H]23)cc1	2.3
COc1ccc2c3c([nH]c2c1)[C@H](CO)N(C(=O)CC1CC1)CC31CCN(Cc2ccncc2)CC1	0.9
COc1ccccc1-c1ccc(C2[C@@H]3CN(C(=O)c4ccncc4)C[C@H]2N3)cc1 (stereo not given in full)	-7.3*!
O=C(NC1CCCC1)N1CC(=O)N2[C@@H](CO)[C@H](c3ccc(-c4cccnc4)cc3)[C@@H]2C1	-4.9*
Cc1cccc(S(=O)(=O)N2CCCCN3[C@H](CO)[C@@H](c4ccc(-c5cccnc5)cc4)[C@@H]3C2)c1	-3.7*

Bioassay records as filed in PubChem BioAssay.
